HEK293 cAMP ctrl = qHTS Assay for Agonists of the Thyroid Stimulating Hormone Receptor: Activators of Intracellular cAMP Concentrations in Parental HEK 293; 73,000 tested, 2.5% active; Potency, µM (top dose mostly 57.1 µM), for inactives: top-dose activation, usual class: activators; parental HEK293 CNG cAMP sensor, membrane potential fluorescence; note: potency is the fitted concentration of half-maximal effect; % of control where 0% means no effect; nearly all actives have a fitted effect of over 55% in size
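Parental HEK 293 cells stably expressing a modified CNG channel (no TSHR) report cAMP rise as membrane depolarization. Membrane potential dye with 100 uM RO 20-1724 was loaded for 60 min at room temperature, then compound added for 30 min; fluorescence read at 590 nm.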
CRE Fsk mod = Cell signaling CRE-BLA (Fsk stim); AID 662, 2007; Potency, µM (top dose mostly 38.2 µM), without a hit: at the top dose activity change, negative = inhibition, most hits filed as activators; 71,000 tested, 2.5% active; CHO CRE-bla reporter (cAMP response element driving beta-lactamase), forskolin EC10, beta-lactamase ratio; active = well fitted activation curve with a large enough effect in the signal ratio, with a control signal flat, not every such curve was filed as active; inconclusive = small, poorly fitted or top-dose-only effect, or effect the other way, or a change in a side signal; the % refers to the signal ratio; note: potency is the fitted concentration of half-maximal effect; % of control where 0% means no effect
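AC50 values, positive or negative, reflect shifts in EC10 NKH 477-induced CRE-bla reporter activity in CHO cells. Incubation lasted 3 h at 37 °C before CCF4 substrate (2 h, room temperature) and ratiometric 460/530 nm reading.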
ERK AVP block = qHTS Assay for Inhibitors of the ERK Signaling Pathway using a Homogeneous Screening Assay; AID 995, 2007; 72,000 tested, 0.99% active; Potency, µM (titrated, usually from 57.5 µM), for the others: at the highest dose activity, negative = inhibition, actives largely listed as inhibitors; HEK293-V1b, vasopressin-stimulated pERK AlphaScreen; note: potency is the fitted concentration of half-maximal effect; % is set by controls: 0 for no effect and ±100 for the full control effect; nearly all actives have a fitted effect of over 55% in size
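Overnight-seeded V1b-HEK293 cells in 1% FBS got compound, then vasopressin (25 nM final, 5 min, 37C), then lysis buffer. AlphaScreen detection of phospho-ERK; activity normalized to basal and full-stimulation controls.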
Tau fil binding = qHTS Assay for Tau Filament Binding; Potency, µM (doses to about 57.1 µM), without a hit: top-dose activity change, negative = inhibition; recombinant tau filaments, thioflavin S fluorescence, 15 h; filaments grown with octadecylsulfate alongside compound; AID 596, 2007; Microtubule-associated protein tau (Homo sapiens), P10636; 71,000 tested, 2% active;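 note: potency is the fitted concentration of half-maximal effect; % is set by controls: 0 for no effect and ±100 for the full control effect; actives lower thioflavin S fluorescence by blocking filaments or displacing dye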
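Recombinant tau protein (human, 1 uM final) plus 30 uM ODS in HEPES pH 7.4 with NaCl, DTT and thioflavine S. Compound present from the start; fluorescence at 510 nm after 15 h, 37 C.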
TSHR ag = qHTS Assay for Agonists of the Thyroid Stimulating Hormone Receptor; HEK293-CNG-TSHR cells (CNG channel as cAMP sensor), membrane potential dye, cAMP; Thyrotropin receptor (Homo sapiens), P16473; Potency, µM (series often up to 57.1 µM), for inactives: top-dose activation, usual class: activators; 73,000 tested, 0.48% active; active = well fitted activation curve with a large enough effect in the main read-out, with a control signal flat, not every such curve was filed as active; inconclusive = small, poorly fitted or top-dose-only effect, or a change in a side signal; inactive = no such curve, though single readings can be large or run the other way; % of control where 0% means no effect;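 note: the control signal comes from parental cells without the receptor; potency is the fitted concentration of half-maximal effect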
Target sequence (P16473 whole entry, looked up): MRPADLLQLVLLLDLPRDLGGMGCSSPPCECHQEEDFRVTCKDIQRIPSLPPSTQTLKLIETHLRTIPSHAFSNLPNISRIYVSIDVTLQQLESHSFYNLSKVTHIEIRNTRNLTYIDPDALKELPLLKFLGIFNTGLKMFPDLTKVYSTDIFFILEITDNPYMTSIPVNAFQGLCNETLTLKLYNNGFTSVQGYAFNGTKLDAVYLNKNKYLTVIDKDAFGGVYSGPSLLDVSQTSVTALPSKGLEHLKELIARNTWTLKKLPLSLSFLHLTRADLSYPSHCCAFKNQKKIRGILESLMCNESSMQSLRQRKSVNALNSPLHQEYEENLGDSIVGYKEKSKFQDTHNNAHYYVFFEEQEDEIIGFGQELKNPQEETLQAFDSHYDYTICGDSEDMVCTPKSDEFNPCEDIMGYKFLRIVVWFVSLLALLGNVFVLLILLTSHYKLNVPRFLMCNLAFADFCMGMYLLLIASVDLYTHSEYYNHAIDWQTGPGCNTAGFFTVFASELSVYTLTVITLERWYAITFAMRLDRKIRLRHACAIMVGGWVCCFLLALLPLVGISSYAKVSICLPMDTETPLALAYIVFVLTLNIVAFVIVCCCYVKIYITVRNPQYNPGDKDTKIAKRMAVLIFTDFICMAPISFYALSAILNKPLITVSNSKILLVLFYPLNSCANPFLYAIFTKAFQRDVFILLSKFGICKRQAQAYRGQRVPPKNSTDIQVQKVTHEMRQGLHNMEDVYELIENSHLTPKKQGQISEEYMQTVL
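HEK 293 cells stably expressing TSHR and a cAMP-gated CNG channel; parental CNG-only cells as counterscreen. Cells preloaded 60 min with membrane potential dye plus 100 uM RO 20-1724, then compound 30 min; fluorescence read at 590 nm.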
CHO via 24h = Cell Viability - CRE-beta lactamase CHO cell - 24 hr assay | activity, negative = viability loss, % at 46.1 µM | shares compounds with CRE Fsk mod | CRE-bla CHO viability, ATP luminescence, 24 h | 120 tested, under 10 active
CHO tox 40h = Cell Viability - CRE-beta lactamase CHO cell - 40 hr assay; Potency, µM, for the others: max response, hits mostly inhibitors; CRE-bla CHO viability, ATP luminescence, 40 h; shares compounds with CRE Fsk mod; AID 906, 2007; 120 tested, under 10 active
CREB luc CRC = Confirmation Concentration-Response Assay for Cell signaling CRE-BLA (Fsk stim) - HEK293 CREB Luciferase. 120 tested, 80% active. HEK293 CRE-luc2P, NKH477 EC10 potentiation, luminescence, 4 h. Potency, µM (titrated, usually from 38.3 µM), for inactives: at the highest dose activity, positive = activation, usual class: activators. AID 907, 2007. shares compounds with CRE Fsk mod
The depositor's hits bear a star; ? = inconclusive; nt = not tested or not shown; [ ] = dose if it differs, or a comment. An excerpt weighted towards active compounds, which were near 7.4% of everything screened. Unless noted, calls come from the whole dose curve; as a rule, active = well fitted curve in the direction sought with a large enough effect; inconclusive = small, poorly fitted or top-dose-only effect, or another doubt; inactive = no such curve, though single readings can be large; an effect the other way counts as inactive or inconclusive.

SMILES	HEK293 cAMP ctrl	CRE Fsk mod	ERK AVP block	Tau fil binding	TSHR ag	CHO via 24h	CHO tox 40h	CREB luc CRC
Cn1c2ccccc2c2ncn(CCCN3CCOCC3)c(=O)c21	-5.8%	?	-0.4%	4.7%	8.2%[11.4 µM]	nt	nt	nt
[N-]=[N+]=CC(=O)COC(=O)c1ccccc1	7.3%[11.4 µM]	11.7%[7.6 µM]	-8.1%[11.5 µM]	1.2%[11.4 µM]	4.1%[11.4 µM]	nt	nt	nt
CCCCCCN	28.4%	-11.9%	-9.8%	0.0%	2.4%	nt	nt	nt
CCNc1nc(C)nc2c1oc1ccccc12	-0.6%	3.6%	6.3%	-19.2%	23.0%	nt	nt	nt
O=c1cc(Nc2ccc3c(c2)OCCO3)[nH]c(=O)n1-c1ccc(Br)cc1	0.0%	?	8.2%	11.8%	-5.0%	nt	nt	nt
O=C(Oc1ccccc1)N1CCN(c2ccc(F)cc2)CC1	28.2%[11.4 µM]	?	-13.8%	-12.2%[11.4 µM]	7.7%[11.4 µM]	nt	nt	nt
CCOc1ccc(-c2nnc3ccc(SCc4ccc(C(=O)OC)o4)nn23)cc1	27.5%	2µM*	0.4%	-2.5%	7.1%[11.4 µM]	-22.4	?	2.24µM*
COCC(=O)Nc1c(C(=O)Nc2ccccc2OC)oc2ccccc12	?	8.4%	-7.0%	163.7%	?	nt	nt	nt
CC1Oc2ccccc2N(CC(=O)c2ccccc2)C1=O (configuration not stated)	27.2%	1.9%	-18.0%	6.6%	20.2%	nt	nt	nt
CCCN(C#N)c1nc(NCC)nc(NC(C)C)n1	?	10µM*	-12.5%	0.5%	?	-8.0	-15.6%	1.41µM*
COC(=O)c1ccc(CSc2nc(-c3ccc(OC)cc3)nc3c2c(=O)n(C)c(=O)n3C)o1	10.6%	10.6%	9.4%	-2.3%	5.3%	nt	nt	nt
CCCCN1CCC[C@@H]1CNC(=O)c1cc(C#N)c2ccccc2c1OC	3.4%	-21.9%	9.4%	?	12.4%	nt	nt	nt
Cc1ccc2c(c1)c1nc3ccccc3nc1n2CCN1CCOCC1	12.3%	1.26µM*	-20.1%	-1.3%	nt	-16.6	?	3.98µM*
C=CCn1c(=O)/c(=C/c2cc(OC)c(OC)c(OC)c2)s/c1=C(/C#N)c1nc2ccccc2n1C	-23.7%	1µM*	?	?	-8.5%	-22.0	-27.6%	1µM*
Cc1ccc(SC/C(O)=C(\C#N)c2nc3ccccc3n2C)cc1	?	?	-1.3%	54.0%	?	nt	nt	nt
Cn1c(C(=O)NC2CC2)cc2c(=O)n(C)c3ccccc3c21	?	5.01µM*	-5.8%	30.2%	?	-8.5	-22.2%	10µM*
Cc1nc(NCc2ccc3c(c2)OCO3)c2oc3ccccc3c2n1	?	2.51µM*	?	42.5%	?	-8.0	-19.0%	12.6µM*
COC(=O)[C@@]1(Cc2ccc(F)cc2)[C@H]2c3cc(C(=O)N(C)C)n(C)c3C[C@H]2CN1C(=O)c1ccccc1	?	-19.5%	1.2%	13.0%	?	nt	nt	nt
COc1cc2c(cc1OC)-c1c(OC)c(OC)cc3ccnc(c13)C2=O	-4.8%	?	-25.1%	31.6µM*	-4.5%	-18.9	?	0.159µM*
CCOC(=O)C1=C(CN2CCC(C)CC2)NC(=O)NC1c1ccc(Cl)cc1 (configuration not stated)	24.2%	12.6µM*	6.6%	15.8µM*	26.7%	-14.5	-36.0%	12.6µM*
COc1cc(-c2nnc3sc(-c4ccccn4)nn23)cc(OC)c1OC	-10.3%	0.0251µM*	13.4%	-9.0%	1.0%	-7.8	-17.1%	?
O=S(=O)(Nc1cccc(-c2nc3cccnc3s2)c1)c1ccc2c(c1)OCCO2	1.7%	3.16µM*	nt	248.4%	91.3%	5.7	-14.1%	11.2µM*
COc1cc(-c2nnc3sc(-c4ccco4)nn23)cc(OC)c1OC	-0.7%	1µM*	-19.3%	9.3%	-3.0%	-6.9	-24.6%	3.16µM*
COc1ccc2nc3c(c([Si](C)(C)C(C)(C)C)c2c1)Cn1c-3cccc1=O	?	?	?	-17.2%	?	nt	nt	nt
O=c1cc(CN2CCOCC2)c2c(ccc3ccccc32)o1	?	18.3%	-0.5%	6.1%	?	nt	nt	nt
SMILES	HEK293 cAMP ctrl	CRE Fsk mod	ERK AVP block	Tau fil binding	TSHR ag	CHO via 24h	CHO tox 40h	CREB luc CRC
Cc1cc(N2CCN(S(=O)(=O)c3ccc4c(c3)OCCO4)CC2)n2ncnc2n1	?	5.01µM*	-11.7%	5.0%	?	-6.6	-14.9%	12.6µM*
COc1cc(NC(=O)c2cccc3c2C(=O)N(Cc2cccnc2)C3)cc(OC)c1OC	13.5%	2µM*	41.2%	4.7%	8.7%	-15.1	?	0.794µM*
COc1cccc2c(C)nc(Nc3nc(CSc4nnc(C)s4)cc(=O)[nH]3)nc12	9.2%	?	17.5%	-7.2%	11.8%	?	-89.9%	6.31µM*
COCCOC(=O)c1c(C)oc2ccc(NS(=O)(=O)c3ccccc3)cc12	9.8%	?	1.9%	9.3%	7.1%	nt	nt	nt
O=C1CCC(c2ccccc2)=NN1c1nc2ccccc2s1	3.3%[11.4 µM]	0.7%[7.6 µM]	11.2%[11.5 µM]	6.7%[11.4 µM]	3.1%[11.4 µM]	nt	nt	nt
CCn1c2ccccc2c2cc(Nc3cc(C)nc4ncnn34)ccc21	12.8%	0.794µM*	25.1µM*	122.4%	nt	-24.4	?	8.7%
CCCSc1nc2c(cnn2-c2ccc(F)cc2)c(=O)[nH]1	-4.6%	2µM*	nt	63.8%	3.9%	2.5	-16.4%	6.31µM*
O=C(C1CCCCC1)N1CCCC(c2nc3c(nnn3Cc3ccccc3)c(=O)[nH]2)C1 (configuration not stated)	?	?	0.5%	5.4%	?	nt	nt	nt
NCCNS(=O)(=O)c1ccc(N)cc1	-2.0%[11.4 µM]	13.3%[7.6 µM]	3.4%[11.5 µM]	-2.6%[11.4 µM]	-3.0%[11.4 µM]	nt	nt	nt
CN(C)c1ccc(C2(c3ccc(N(C)C)cc3)OC(=O)c3cc(N(C)C)ccc32)cc1	1.1%	?	-21.2%	14.8%	-1.9%	nt	nt	nt
Cn1c(SCC(=O)N2CCOCC2)nc2sc3c(c2c1=O)CCCC3	1.2%	15.4%	-12.3%	9.4%	5.5%	-6.9	-17.4%	3.55µM*
CCn1c2ccccc2c2nnc(SCN3C(=O)c4ccccc4C3=O)nc21	12.5%[11.4 µM]	?	?	1.4%[11.4 µM]	10.0%[11.4 µM]	-11.7	-21.4%	2µM*
CCN(CC)c1ccc(NC(=O)c2ccco2)c(C)c1	-3.6%	0.5%	-5.4%	-0.8%	-4.1%	nt	nt	nt
